Experimental findings from the supplement of paper PMC10412459 are described below.

This assay has as its system K562 SF3B1 K700E vs K562 SF3B1 WT. Put plainly: surviving fraction ratio K562 SF3B1 K700E / K562 SF3B1 WT (each relative to DMSO); higher = less selective killing of SF3B1 K700E cells. As to conditions: 5 days. The essentials:
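In 384-well plates holding 250 cells per well, isogenic K562 cells bearing an engineered mutant allele and matched wild-type cells received compounds from an in-house 80-compound library 24 h after seeding. Doses were 0.5, 1, 5, 10, 50, 100, 500 and 1,000 nM, with 5 d of continuous culture. Surviving fractions were taken from CellTiter-Glo readings and normalised to DMSO. The value reported is the mutant-over-wild-type ratio of these fractions.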

For the compound `CN(C)CC[C@H](CSc1ccccc1)Nc1ccc(S(=O)(=O)NC(=O)c2ccc(N3CCN(Cc4ccccc4-c4ccc(Cl)cc4)CC3)cc2)cc1[N+](=O)[O-]`, the “surviving fraction ratio K562 SF3B1 K700E / K562 SF3B1 WT” value runs as follows: (0.5nM) 0.745; (1nM) 0.762; (5nM) 0.761; (10nM) 0.841; (50nM) 0.902; (100nM) 0.819. For the same compound, the “surviving fraction ratio K562 SF3B1 K700E / K562 SF3B1 WT” value reads like this: (500nM) 0.908; (1000nM) 0.796.
On to `NS(=O)(=O)OC[C@@H]1C[C@@H](n2ccc3c(N[C@H]4CCc5ccccc54)ncnc32)C[C@@H]1O`, for which the “surviving fraction ratio K562 SF3B1 K700E / K562 SF3B1 WT” value (0.5nM) turned out to be 0.743; the “surviving fraction ratio K562 SF3B1 K700E / K562 SF3B1 WT” value (1nM) is 0.708; the “surviving fraction ratio K562 SF3B1 K700E / K562 SF3B1 WT” value (5nM) was determined as 0.772; the “surviving fraction ratio K562 SF3B1 K700E / K562 SF3B1 WT” value (10nM) came to 0.687; the “surviving fraction ratio K562 SF3B1 K700E / K562 SF3B1 WT” value (50nM) turned out to be 0.74; the “surviving fraction ratio K562 SF3B1 K700E / K562 SF3B1 WT” value (100nM) was 1.51. The “surviving fraction ratio K562 SF3B1 K700E / K562 SF3B1 WT” value runs as follows: (500nM) 1.22; (1000nM) 1.07.
Turning to `Nc1nc(=S)c2[nH]cnc2[nH]1` [6-thioguanine], the “surviving fraction ratio K562 SF3B1 K700E / K562 SF3B1 WT” value (0.5nM) was found to be 0.927; the “surviving fraction ratio K562 SF3B1 K700E / K562 SF3B1 WT” value (1nM) is 0.836; the “surviving fraction ratio K562 SF3B1 K700E / K562 SF3B1 WT” value (5nM) was found to be 0.914; the “surviving fraction ratio K562 SF3B1 K700E / K562 SF3B1 WT” value (10nM) was determined as 0.819; the “surviving fraction ratio K562 SF3B1 K700E / K562 SF3B1 WT” value (50nM) stood at 0.78; the “surviving fraction ratio K562 SF3B1 K700E / K562 SF3B1 WT” value (100nM) is 0.792. The “surviving fraction ratio K562 SF3B1 K700E / K562 SF3B1 WT” value by setting is: (500nM) 0.828; (1000nM) 0.777.
As to `Oc1nc(-c2ccc(C(F)(F)F)cc2)nc2c1CSCC2`, the “surviving fraction ratio K562 SF3B1 K700E / K562 SF3B1 WT” value (0.5nM) stood at 1.15; the “surviving fraction ratio K562 SF3B1 K700E / K562 SF3B1 WT” value (1nM) turned out to be 0.906; the “surviving fraction ratio K562 SF3B1 K700E / K562 SF3B1 WT” value (5nM) was 0.867; the “surviving fraction ratio K562 SF3B1 K700E / K562 SF3B1 WT” value (10nM) is 0.822; the “surviving fraction ratio K562 SF3B1 K700E / K562 SF3B1 WT” value (50nM) came to 1.35; the “surviving fraction ratio K562 SF3B1 K700E / K562 SF3B1 WT” value (100nM) stood at 1.11. Further, the “surviving fraction ratio K562 SF3B1 K700E / K562 SF3B1 WT” value is, setting by setting: (500nM) 1.15; (1000nM) 0.958.
Consider `C[C@]1(O)C[C@@H](c2nc(-c3ccc4ccc(-c5ccccc5)nc4c3)c3c(N)nccn32)C1`, for which the “surviving fraction ratio K562 SF3B1 K700E / K562 SF3B1 WT” value is 0.876 (0.5nM); 0.823 (1nM); 0.862 (5nM); 0.829 (10nM); 0.861 (50nM); 0.795 (100nM). For the same compound, the “surviving fraction ratio K562 SF3B1 K700E / K562 SF3B1 WT” value reads like this: (500nM) 0.804; (1000nM) 0.873.
For `CNC(=O)c1cc(Oc2ccc(NC(=O)Nc3ccc(Cl)c(C(F)(F)F)c3)cc2)ccn1` [sorafenib], the “surviving fraction ratio K562 SF3B1 K700E / K562 SF3B1 WT” value was 0.8 (0.5nM); 0.973 (1nM); 0.87 (5nM); 0.956 (10nM); 0.915 (50nM); 1 (100nM). Further, the “surviving fraction ratio K562 SF3B1 K700E / K562 SF3B1 WT” value reads like this: (500nM) 0.887; (1000nM) 0.973.
Regarding `CN(C)C/C=C/C(=O)Nc1cc2c(Nc3ccc(F)c(Cl)c3)ncnc2cc1O[C@H]1CCOC1`, the “surviving fraction ratio K562 SF3B1 K700E / K562 SF3B1 WT” value worked out at 0.936 (0.5nM); 1.06 (1nM); 0.796 (5nM); 0.769 (10nM); 0.795 (50nM); 0.679 (100nM). For the same compound, the “surviving fraction ratio K562 SF3B1 K700E / K562 SF3B1 WT” value came out at 0.666 (500nM) and 0.915 (1000nM).
With `C[C@]12O[C@H](C[C@]1(O)CO)n1c3ccccc3c3c4c(c5c6ccccc6n2c5c31)CNC4=O` [lestaurtinib], the “surviving fraction ratio K562 SF3B1 K700E / K562 SF3B1 WT” value was determined as 0.691 (0.1nM); 0.885 (0.2nM); 0.8 (1nM); 0.895 (2nM); 0.877 (10nM); 0.855 (20nM). The “surviving fraction ratio K562 SF3B1 K700E / K562 SF3B1 WT” value reads like this: (100nM) 0.823; (200nM) 0.907.
With `COc1ccc(C2=N[C@@H](c3ccc(Cl)cc3)[C@@H](c3ccc(Cl)cc3)N2C(=O)N2CCNC(=O)C2)c(OC(C)C)c1` [Nutlin3], the “surviving fraction ratio K562 SF3B1 K700E / K562 SF3B1 WT” value was 1 (0.5nM); 0.984 (1nM); 0.843 (5nM); 0.873 (10nM); 0.861 (50nM); 0.781 (100nM). Besides, the “surviving fraction ratio K562 SF3B1 K700E / K562 SF3B1 WT” value stood at 0.767 (500nM) and 0.894 (1000nM).
Turning to `NC1(c2ccc(-c3nc4ccn5c(=O)[nH]nc5c4cc3-c3ccccc3)cc2)CCC1`, the “surviving fraction ratio K562 SF3B1 K700E / K562 SF3B1 WT” value was 0.882 (0.5nM); 0.849 (1nM); 0.841 (5nM); 0.686 (10nM); 0.61 (50nM); 0.706 (100nM). Besides, the “surviving fraction ratio K562 SF3B1 K700E / K562 SF3B1 WT” value reads like this: (500nM) 0.654; (1000nM) 0.626.
